The list is not random: actives were taken first. Their share in the collection is about 19%.
MCF10A rereplic = inducers of DNA re-replication in MCF 10A breast cells; MCF 10A DNA re-replication, Hoechst nuclear intensity, 48 h; Potency, µM (highest dose often 46.1 µM), for inactives: at the top dose activity, positive = re-replication, hits mostly activators; actives 2.9% (n = 350,000); AID 624296; also: potency is read from the fitted curve at half-maximal effect; % of control where 0% means no effect; nearly all actives have a fitted effect of over 50% in size
SW480 rereplic = DNA re-replication induction in SW480 cells | AID 624297 | actives 1.8% (n = 340,000) | SW480 DNA re-replication, Hoechst DNA content imaging, 48 h | Potency, µM (titrated, usually from 46.1 µM), for the others: at the top dose re-replication activation, usual class: activators; also: potency is read from the fitted curve at half-maximal effect; % of control where 0% means no effect; nearly all actives have a fitted effect of over 55% in size
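SW480 cells exposed to compounds for 48 hr at 37 C, 5% CO2, then Hoechst-stained 40 min. Nuclear DNA content imaged by fluorescence scanning (405 nm excitation, 500-530 nm emission); re-replication scored as increased high-intensity nuclei.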
DT40 TDP1 CPT = growth inhibition of DT40 Tdp1-/-;hTDP1 cells with camptothecin (screen for TDP1 inhibitors). chicken DT40 Tdp1-/-;hTDP1 cells + 20 nM CPT, ATP luminescence, 48 h. Potency, µM (highest dose often 46.2 µM), for the others: at the top dose activity change, negative = growth inhibition, most hits filed as inhibitors. actives 12% (n = 420,000). AID 686979; also: potency is read from the fitted curve at half-maximal effect; % is scaled to controls: 0 for no effect and ±100 for the full control effect; nearly all actives have a fitted effect of over 55% in size
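Chicken DT40 Tdp1-/- cells complemented with human TDP1, 400 cells/well, exposed to compounds plus 20 nM camptothecin for at least 48 h at 37 C; viability read as ATP content by CellTiter-Glo luminescence.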
DT40 TDP1 no CPT = qHTS for Inhibitors of human tyrosyl-DNA phosphodiesterase 1 (TDP1): qHTS in cells in absence of CPT | DT40 Tdp1-/- hTDP1 cells, no CPT, ATP luminescence, 48 h | AID 686978, 2013 | actives 15% (n = 420,000) | Potency, µM (titrated, usually from 46.2 µM), inactives show top-dose activity change, negative = growth inhibition, usual class: inhibitors; also: potency is read from the fitted curve at half-maximal effect; % is scaled to controls: 0 for no effect and ±100 for the full control effect; nearly all actives have a fitted effect of over 55% in size
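Chicken DT40 Tdp1-/- cells stably complemented with human TDP1 were seeded at 400 cells/well with DMSO in place of 20 nM camptothecin. After compound pinning, cells grew at least 48 hr at 37 °C; viability read by CellTiter-Glo luminescence.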
BCR signal inh = blocks chronic active B-cell receptor signaling; Potency, µM (top dose mostly 46.1 µM), for the others: top-dose activity change, negative = inhibition, most hits filed as inhibitors; ABC-DLBCL IkBa-CBG/CBR reporter, luminescence ratio, 4 h; actives 0.05% (n = 340,000); active = well fitted inhibition curve with a large enough effect in the signal ratio, with a control signal flat, not every such curve was filed as active; inconclusive = small, poorly fitted or top-dose-only effect, or effect the other way, or a change in a side signal; the % refers to the signal ratio;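 also: potency is read from the fitted curve at half-maximal effect; plate controls were basal doxycycline-induced cells for no effect and cells given 10 µM MG132 for full effect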
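TMD8 ABC-DLBCL cells carrying doxycycline-inducible green luciferase fused to IkappaBalpha plus unfused red luciferase were exposed to compounds (up to 46 uM) for 4 hrs at 37C. Activity came from the overlap-corrected green/red luminescence ratio.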
IL-1B inflam inh = inflammasome signaling inhibition, IL-1 beta readout. THP-1 LPS/ATP IL-1B secretion, AlphaLISA, 16 h; active compounds read low. activity change, % at 57.5 µM. actives 4.7% (n = 360,000); in the data active = activity change below about -50%; inconclusive = mostly about -30% to -49%; also: % is scaled to controls: 0 for no effect and ±100 for the full control effect
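Secreted IL-1B measured by AlphaLISA bead assay after 16 h compound exposure of THP-1 cells; compounds (final up to 57.5 uM) added 1 h before LPS (250 ng/mL) and ATP (1.25 mM) stimulation; lower signal means less secretion.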
* hit, by the source's call; ? = inconclusive; . = not tested or not shown; [ ] = dose if it differs, or a comment. Unless noted, calls follow the shape of the dose curve; as a rule, active = well fitted curve in the direction sought with a large enough effect; inconclusive = small, poorly fitted or top-dose-only effect, or another doubt; inactive = no such curve, though single readings can be large; an effect the other way counts as inactive or inconclusive.

SMILES	MCF10A rereplic	SW480 rereplic	DT40 TDP1 CPT	DT40 TDP1 no CPT	BCR signal inh	IL-1B inflam inh
Cc1cn(-c2cc(NC(=O)c3ccc(C)c(NC(=O)c4cccc(-c5cn[nH]c(=O)c5)c4)c3)cc(C(F)(F)F)c2)cn1	?	0.2%	?	?	?	-94.3*
CC(C)OC(=O)C(C(=O)OC(C)C)=C1SC=CS1	-1.8%	-10.9%	?	?	.	.
Cc1sc(NC(=O)CN(C(=O)c2ccccc2F)C2CCCC2)c(C(N)=O)c1C	-0.1%	2.4%	?	16.4µM*	?	-7.5
CCN(Cc1nc2cc(Cl)ccc2c(=O)[nH]1)C(=O)c1cccc(OCc2c(C)noc2C)c1	?	-17.2%	-22.7%	-14.1%	?	0.0
O=C(c1ccc(Br)s1)N(Cc1cccnc1)c1nc2ccc(F)cc2s1	.	.	-28.4%	-21.5%	-11.2%	.
O=c1c(C(c2ccccc2)c2c(O)sc3ccccc3c2=O)c(O)sc2ccccc12	-0.8%	0.0%	-8.5%	5.2%	-0.1%	17.6
O=C(Nc1c[nH]c(=O)[nH]c1=O)c1cc([N+](=O)[O-])cc([N+](=O)[O-])c1	-0.1%	-15.6%	-2.2%	0.8%	0.6%	-4.9
O=C(CN1C(=O)CC(c2ccc(F)cc2)=Nc2ccccc21)NCc1ccccc1Cl	.	.	?	25.9µM*	.	.
Cc1ccc(C(=O)N(CC(=O)Nc2sc(C)c(C)c2C(N)=O)C2CCCC2)cc1	?	13.2%	20.6µM*	18.4µM*	?	-15.1
Cc1nc(C)n(C(C)CNS(=O)(=O)c2ccc(Cl)cc2)n1 (configuration not stated)	7.0%	12.9%	8.1%	1.6%	-11.2%	0.2
O=C(O)CNc1nc(-c2ccccc2)nc2ccccc12	9.6%	12.2%	-6.8%	-15.0%	12.3%	20.3
O=C(OCc1ccccc1)N1CCC2CC1c1cc(N3CCN(S(=O)(=O)c4cccc5ccccc45)CC3)ccc12 (configuration not stated)	.	.	-21.8%	?	.	45.2
COc1ccc2[nH]c3c(NCCCOC(C)C)ncnc3c2c1	-10.7%	?	?	?	7.2%	-66.5*
Cc1nc(NC(=O)CSc2nc(N)cc(N)n2)sc1C	10.4%	-22.5%	7.6%	-1.4%	-4.2%	-0.9
Cc1nc(N2CCN(C(=O)c3ccco3)CC2)c2oc3ccccc3c2n1	?	8.2µM*	14.6µM*	20.6µM*	2.4%	?
CCOC(=O)c1ccc(NC(C)=O)c([N+](=O)[O-])c1	2.2%	-64.9%	25.9µM*	-100.5%	0.2%	19.1
CC12CCC(C(=O)NC3CCCCC3)([C@H](Br)C1=O)C2(C)C (some centres not stated)	0.3%	-1.1%	7.0%	8.1%	?	-0.1
CN(C)S(=O)(=O)c1cccc(NC(=S)NC(=O)C2CCCCC2)c1	?	-7.4%	?	18.4µM*	2.3%	0.4
Cc1ccc(C(=O)N/N=C/c2ccc3c(c2)OCO3)o1	-4.6%	12.1%	-17.7%	-0.8%	?	1.9
CCCCC(=O)N(C)c1c(C)nc2ccc(C(=O)NCCN(C)C)cn12	.	.	-0.8%	-7.1%	.	-19.8
COc1ccccc1Nc1ccc(NC(=O)c2cccc([N+](=O)[O-])c2C)cc1	-1.3%	38.2%	?	18.4µM*	?	-26.7
CCOC(=O)C1=NNC(C(=O)c2ccc(Cl)cc2)C1c1ccc(OC)cc1 (configuration not stated)	6.0%	-2.5%	?	18.4µM*	-2.6%	5.5
O=C1c2ccccc2C(=O)N1CSc1nnc2c3ccccc3n(CCc3ccccc3)c2n1	-6.8%	-0.1%	?	20.6µM*	0.3%	-21.5
O=S(=O)(c1ccc(F)cc1)N(Cc1nc(-c2ccc(Cl)cc2)no1)C1CCCCC1	.	.	?	25.9µM*	.	.
Cc1ccc(CNC(=O)C2(C)CCN2C(=O)Cc2ccc(-c3ccccc3)cc2)cc1 (configuration not stated)	.	.	?	23.1µM*	.	-11.3
SMILES	MCF10A rereplic	SW480 rereplic	DT40 TDP1 CPT	DT40 TDP1 no CPT	BCR signal inh	IL-1B inflam inh
O=c1[nH]c(/C=C/c2ccccc2[N+](=O)[O-])nc2ccccc12	3.1%	-3.2%	-10.8%	-15.9%	?	2.5
O=S(=O)(Nc1cccc(Cl)c1)c1ccc2[nH]c3c(c2c1)CCCCCC3	.	.	16.4µM*	?	.	.
O=C([C@@H]1CCCN1C1=NS(=O)(=O)c2ccccc21)N1CCN(c2ccccc2)CC1	.	.	-21.2%	-26.5%	.	-10.4
CC1(c2ccc3c(c2)OCCO3)NC(=O)N(CC(=O)Nc2ccccc2)C1=O (configuration not stated)	-0.2%	?	-7.5%	-8.8%	7.1%	3.3
COc1cccc(-c2cnc(C(O)c3ccc(Cl)c(F)c3)[nH]2)c1 (configuration not stated)	.	.	14.6µM*	?	.	1.3
COC(=O)c1sccc1S(=O)(=O)Nc1ccc(N2CCCCC2)cc1	?	-34.2%	?	16.4µM*	-5.5%	-7.0
O=C(CCCOc1ccccc1)Nc1cccnc1	?	-2.1%	-2.2%	-14.1%	-1.4%	5.0
O=C(c1ccncc1)N1CCC2(CCCN(Cc3nccs3)C2)CC1	.	.	11.7%	-2.2%	.	.
COC(=O)[C@@]12C[C@@H](CC(=O)NCCC(C)C)C(=O)N(Cc3ccc4c(c3)OCO4)C1=CCC(C)(C)C2	.	.	?	18.4µM*	.	-55.2*
Cc1cc(O)c2c(c1O)C(=O)c1c(O)cc(C)c(O)c1C2=O	.	.	-15.7%	1.1%	.	.
CCCCn1c(N)c(N(Cc2ccccc2)C(=O)COc2ccccc2F)c(=O)[nH]c1=O	0.4%	?	-2.2%	-0.7%	1.7%	2.4
CC(NC(=O)C(Cc1ccccc1)=NO)c1ccccc1 (configuration not stated)	-4.9%	-3.3%	20.6µM*	23.1µM*	.	-4.6

Screens: PubChem BioAssay, National Center for Advancing Translational Sciences (NCATS)
